The structures appear in SMILES notation. The whole screen tested about 410,000 compounds, of which about 18,000 (4.4%) were called active. Inconclusive results (about 7%) are left out. For the sample, actives were picked, then their nearest neighbours and some compounds at random. Unmarked numbers belong to inactive results. No stated cut-off is given here; in the data, active means activity change below about -60%; inconclusive means no clear call, values can overlap the other calls; inactive means above about -39%.
On the % scale 0 is the no-effect control and ±100 the full control effect.

The assay can be described thus: qHTS Assay for inhibitors of the human cytomegalovirus (HCMV). Conditions: HFF cells, HCMV-luciferase reporter, 72 h; at 57.5 µM; active compounds read low. In a few lines: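 Two-dose cell screen: HFF monolayers treated with compounds and infected with luciferase-expressing HCMV at 1 PFU/cell, 72 h at 37C, then lysed for luciferase measurement.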
Background: Quantitative high-throughput screening tests each substance at several concentrations.
As for `CCOC(=O)c1ccc(NC(=O)c2nc(SCc3ccc(F)cc3)ncc2Cl)cc1`, the activity change, negative = inhibition was 13.6%.
Regarding `O=C(NCc1ccncc1)C(=O)NCc1ccco1`, the activity change, negative = inhibition was -17.8%.
The same measure for `N#CC1=C(SCc2ccc(C#N)cc2)N=C(N)C(c2nc(-c3ccccc3)cs2)C12CCCCC2` (stereo not drawn): -98.4% (active).
Consider `O=C(NC(=S)N1CCN(Cc2ccccc2)CC1)c1ccccc1`, for which the activity change, negative = inhibition is -3.08%.
With `O=C(Cc1ccc(Cl)cc1)Nc1ccc2nn(-c3ccc(Cl)cc3)nc2c1` the figure was 21.1%; with `CCOC(=O)CN(C(=O)COc1nc(C)cc(C)c1C#N)c1ccc(Cl)cc1`, -1.87%; with `O=C(c1ccc2c(c1)N(Cc1ccc(Cl)cc1)C(=O)c1ccccc1S2(=O)=O)N1CCCCC1`, -15.9%.
With `O=C(Nc1cc(C(F)(F)F)ccc1Cl)c1ccc2c(c1)CCN2S(=O)(=O)c1ccccc1` the figure was -29.1%; with `COc1ccc(C(=O)Nc2ccccc2C(=O)N/N=C/c2ccc(O)c(OC)c2)cc1`, -71.4% (active); with `COc1ccc(S(=O)(=O)N2CC3ON=C(c4c(F)cccc4Cl)C3C2)cc1OC` (stereo not drawn), -7.48%.
With `CC(=O)Nc1cc(-c2ccc(N3CCN(C)CC3)cc2)cn2c(-c3cccc(C(=O)N(C)C)c3)cnc12` the figure was 8.54%.
For `COc1ccc(C(C)(C)C)cc1NC(=O)CN(C)C1=NS(=O)(=O)c2ccccc21`, the activity change, negative = inhibition is 6.84%.
Take `CCCNC(=O)C1(C)CCN(Cc2ccc(Cl)c(Cl)c2)C1` (stereo not drawn): the activity change, negative = inhibition is -29%.
The same measure for `COc1cc(C(CC(=O)NCCC(C)C)N2Cc3ccccc3C2=O)cc(OC)c1OC` (stereo not drawn): 22.7%; for `COc1ccccc1NC(=O)CN(c1ccccc1OC)S(=O)(=O)c1ccccc1`: -93.1% (active); for `Oc1ccccc1-c1nc(/C=C/c2ccc(F)cc2)no1`: 94.7%.
The same measure for `Cc1noc2ncnc(NCc3ccccc3Cl)c12`: -26.2%; for `CCOc1ccc(NC(=O)CSc2nc3ccccc3c(=O)n2Cc2cccs2)cc1`: -62.8% (active).
The same measure for `CCCCOc1ccc(NC(=O)c2cc3c(n(-c4ccc(Cl)cc4)c2=O)CCCC3=O)cc1`: 14.9%; for `CC(C)Oc1ccc(/C=N/NC(=O)c2nnn(-c3nonc3N)c2CN(C)C2CCCCC2)cc1`: 7.96%.
For `Cc1ccc(Cl)cc1N(C)C(=O)C1CCCN(c2ncnc3onc(-c4ccc(F)cc4)c23)C1` (stereo not drawn), the activity change, negative = inhibition was -73.3% (active).
The same measure for `COc1ccc(CNc2nc(-c3ccc(Cl)cc3)nn2C(=O)c2ccccc2)cc1`: 1.03%; for `Cc1ccc2c(c1)N(CC(=O)N1CCCC(C)C1)C(=O)CO2` (stereo not drawn): -22.2%; for `Cc1ccc2sc(N(Cc3cccnc3)C(=O)C3COc4ccccc4O3)nc2c1C` (stereo not drawn): 0%.
For `COc1ccc(S(=O)(=O)N2CCN(C(=O)c3cccs3)CC2)cc1OC`, the activity change, negative = inhibition was 1.26%.
Consider `O=C1C(=O)N(CC2COc3ccccc3O2)c2ccccc21` (stereo not drawn), for which the activity change, negative = inhibition is -62.4% (active).
As to `Cc1ccc2[nH]c(=O)c(CC=C(Cl)Cl)c(C)c2c1`, the activity change, negative = inhibition is -11.6%.
With `O=C(/C=C/c1ccccc1[N+](=O)[O-])OCC(=O)N1CCCC1` the figure was 11.1%; with `Cc1nnc(SCC(=O)NCc2ccccc2Cl)c2nn(-c3ccccc3)c(C)c12`, -12.6%; with `COc1ccc(OC)c(-c2csc(-c3c(N)c(C(=O)c4ccccc4)n4ccccc34)n2)c1`, 5.78%.
With `CCSc1ccccc1C(=O)Nc1ccc2c(c1)OCO2` the figure was 8.91%.
With `CSc1ccc(NC(=O)Cn2nnnc2-c2ccccc2F)cc1` the figure was 13%.
For `CCOC(=O)c1cnc2c(C)cc(Cl)cc2c1NCCc1ccc(OC)c(OC)c1`, the activity change, negative = inhibition is -5.49%.
The same measure for `N#CC(C#N)=CN=c1ccn(Cc2ccc(Cl)cc2Cl)cc1`: -94.3% (active).
The same measure for `COc1ccc(C(=O)COC(=O)c2c(C)noc2C)cc1Cl`: -19.5%; for `O=C(NCCCc1ccccc1)C(=O)c1c[nH]c2ccccc12`: 21.3%.
With `CCC(CC)NC(=O)/C=C/c1cccc([N+](=O)[O-])c1` the figure was -60.1% (active); with `Cc1cccn2c(=O)c3cc(C(=O)NC(C)c4ccccc4)c(=N)n(CCCO)c3nc12` (stereo not drawn), -15.1%; with `O=C(CSc1nnc(Cn2cnc3ccccc32)o1)c1ccccc1`, -35.1%.
Turning to `CCc1nn(CC(=O)Nc2cc(C)cc(C)c2)c(=O)c2cc3sccc3n12`, the activity change, negative = inhibition was -8.76%.
With `CCOc1ccc(S(=O)(=O)N2CCCCC2)cc1NC(=O)CN1CCCC1c1cccs1` (stereo not drawn) the figure was -90% (active).
In the case of `COc1ccc(S(=O)(=O)Nc2cc(C)on2)cc1NC(C)=O`, the activity change, negative = inhibition is 61.3%.
Take `COc1ccc(Cn2c(=O)c3oc4ccccc4c3n(CC(=O)Nc3ccc(F)cc3F)c2=O)cc1`: the activity change, negative = inhibition was 6.84%.
The same measure for `CCOC(=O)c1cc(NC(=O)c2ccc(F)cc2)c(=O)n2c1oc1ccccc12`: -11.8%; for `CC(C)Oc1ccc(CNC(=O)C2CCN(c3nc4ccccc4n(C)c3=O)CC2)cc1`: 3.39%; for `Cc1nc2ccccc2c(-c2ccccc2)c1C(=O)c1ccccc1`: -104% (active).
The same measure for `CCOc1ccc(CCNC(=O)COC(=O)CCS(=O)(=O)c2ccc(C)cc2)cc1OCC`: 55.9%; for `O=C(Nc1ccccc1Cl)N1CCN(c2ccc3nncn3n2)CC1`: -11.9%.

Source of the values: PubChem BioAssay AID1259415 (National Center for Advancing Translational Sciences (NCATS), 2018).
